Screening data as filed in PubChem.
LDHA block: inhibitors of human lactate dehydrogenase A; P00338; 480,000 compounds, 0.15% hits; purified LDHA, NADH/diaphorase-resazurin fluorescence; hits give low values; activity change, % (values are at about 110 or 230 µM); AID 1347041; in the data active = activity change below about -30%; inconclusive = mostly about -25% to -30%;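 also: plate controls were DMSO wells for no effect and wells without enzyme for full effect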
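Remaining NADH was detected by diaphorase (0.133 mg/mL) converting 37 µM resazurin to fluorescent resorufin, read at 0 and 20 minutes. The preceding 5-minute room-temperature reaction used 2 nM LDHA, 0.2 mM sodium pyruvate and 0.06 mM NADH at pH 7.4.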
RORg inh: ROR gamma (mouse) transcription inhibition; 310,000 compounds, 5.4% hits; Potency, µM (top dose mostly 53.6 µM), for inactives: at the highest dose activity change, negative = inhibition, actives largely listed as inhibitors; P51450; Drosophila S2 Gal4-RORgamma UAS-luciferase reporter, 20 h; also: potency is read from the fitted curve at half-maximal effect; nearly all actives have a fitted effect of over 60% in size
Target sequence (P51450 whole entry, looked up, the tested form may be a part): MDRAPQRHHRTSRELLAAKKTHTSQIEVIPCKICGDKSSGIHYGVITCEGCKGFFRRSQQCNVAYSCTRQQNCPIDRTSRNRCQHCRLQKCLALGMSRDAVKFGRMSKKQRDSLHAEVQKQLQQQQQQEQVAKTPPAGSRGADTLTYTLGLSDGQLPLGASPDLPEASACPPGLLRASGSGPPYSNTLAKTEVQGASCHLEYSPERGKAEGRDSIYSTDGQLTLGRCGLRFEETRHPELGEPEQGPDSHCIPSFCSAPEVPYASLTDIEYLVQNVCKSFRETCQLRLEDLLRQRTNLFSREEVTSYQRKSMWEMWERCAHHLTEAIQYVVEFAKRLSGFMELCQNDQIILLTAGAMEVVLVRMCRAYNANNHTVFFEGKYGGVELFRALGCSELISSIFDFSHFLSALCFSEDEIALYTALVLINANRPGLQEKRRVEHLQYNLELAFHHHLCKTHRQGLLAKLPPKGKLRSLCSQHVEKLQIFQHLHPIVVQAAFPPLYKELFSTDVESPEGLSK
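Read-out: Photinus luciferase luminescence; inhibitors lower reporter signal. Insect Schneider cells with Gal4-ROR gamma fusion under metallothionein promoter, UAS reporter; 700 uM final copper sulfate induction, 20 hr, ambient temperature.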
TDP1 cell noCPT: qHTS for Inhibitors of human tyrosyl-DNA phosphodiesterase 1 (TDP1): qHTS in cells in absence of CPT. AID 686978, 2013. Potency, µM (doses to about 46.2 µM), inactives show at the highest dose activity change, negative = growth inhibition, usual class: inhibitors. 420,000 compounds, 15% hits. DT40 Tdp1-/- hTDP1 cells, no CPT, ATP luminescence, 48 h; also: potency is read from the fitted curve at half-maximal effect; nearly all actives have a fitted effect of over 55% in size
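Chicken DT40 Tdp1-/- cells stably complemented with human TDP1 were seeded at 400 cells/well with DMSO in place of 20 nM camptothecin. After compound pinning, cells grew at least 48 hr at 37 °C; viability read by CellTiter-Glo luminescence.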
Gal4-VP16 FLuc: Gal4-VP16 reporter inhibition counter-screen. Drosophila S2 Gal4-VP16 UAS-luciferase, luminescence, 20 h. Potency, µM (series often up to 53.6 µM), without a hit: at the highest dose activity, negative = inhibition, most hits filed as inhibitors. 310,000 compounds, 3.5% hits;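 also: Gal4-VP16 expression switched on by copper sulfate through the metallothionein promoter; potency is read from the fitted curve at half-maximal effect; nearly all actives have a fitted effect of over 50% in size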
TDP1 cell CPT: growth inhibition of DT40 Tdp1-/-;hTDP1 cells with camptothecin (screen for TDP1 inhibitors) | chicken DT40 Tdp1-/-;hTDP1 cells + 20 nM CPT, ATP luminescence, 48 h | 420,000 compounds, 12% hits | AID 686979 | Potency, µM (top dose mostly 46.2 µM), for the others: at the top dose activity change, negative = growth inhibition, most hits filed as inhibitors; also: potency is read from the fitted curve at half-maximal effect; nearly all actives have a fitted effect of over 55% in size
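Chicken DT40 Tdp1-/- cells stably complemented with human TDP1 were seeded at 400 cells/well in medium containing 20 nM camptothecin, exposed to pin-transferred compounds, and grown at 37 °C for at least 48 hr. Viability was read as ATP luminescence.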
IL-1B inflam inh: blocks inflammasome-driven IL-1 beta release. 360,000 compounds, 4.7% hits. THP-1 LPS/ATP IL-1B secretion, AlphaLISA, 16 h; hits give low values. activity change, % at 57.5 µM; in the data active = activity change below about -50%; inconclusive = mostly about -30% to -49%
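Secreted IL-1B measured by AlphaLISA bead assay after 16 h compound exposure of THP-1 cells; compounds (final up to 57.5 uM) added 1 h before LPS (250 ng/mL) and ATP (1.25 mM) stimulation; lower signal means less secretion.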
Starred values were filed as active, the others as inactive; u = inconclusive; x = not tested or not shown; [ ] = another dose, or the depositor's remark. The list is not random: actives were taken first. Their share in the collection is about 18%. Unless noted, calls follow the shape of the dose curve; as a rule, active = well fitted curve in the direction sought with a large enough effect; inconclusive = small, poorly fitted or top-dose-only effect, or another doubt; inactive = no such curve, though single readings can be large; an effect the other way counts as inactive or inconclusive. Unless noted, % is scaled to controls: 0 for no effect and ±100 for the full control effect.

SMILES	LDHA block	RORg inh	TDP1 cell noCPT	Gal4-VP16 FLuc	TDP1 cell CPT	IL-1B inflam inh
COc1ccc(CNCCc2c[nH]c3ccc(OC)cc23)cc1	11.2	x	x	x	x	x
O=C(NC(=S)N1C[C@H]2C[C@H](C1)c1cccc(=O)n1C2)c1ccc(Cl)cc1Cl	-8.6	10µM*	1.1%	-28.1%	2.1%	-0.6
CCOC(=O)CC1c2ccccc2-n2nncc2CN1Cc1ccc(OC)cc1 (stereo unspecified)	-0.8	x	u	x	u	8.6
CCOC(=O)[C@]12Cc3ccccc3[C@H]1N(CCC(=O)OC)C(=O)c1ccccc12	-4.3	x	16.4µM*	x	18.4µM*	x
CC[C@@]1([C@@H]2O[C@@H]([C@H]3O[C@@](O)(CO)[C@H](C)C[C@@H]3C)C[C@@H]2C)CC[C@H]([C@]2(C)CC[C@]3(C[C@H](O)[C@@H](C)[C@@H]([C@@H](C)[C@@H](OC)[C@H](C)C(=O)O)O3)O2)O1 (stereo in doubt)	x	x	0.206µM*	x	0.231µM*	x
N#Cc1ccc(NC(=O)Cc2ccc3c(c2)CCC3)cc1Cl	15.8	x	x	x	x	x
COc1cc([C@@H]2c3cc4c(cc3C(O[C@@H]3O[C@@H]5CO[C@@H](C)O[C@H]5[C@H](O)[C@H]3O)C3COC(=O)[C@@H]32)OCO4)cc(OC)c1OP(=O)(O)O (stereo partly specified)	x	x	0.299µM*	x	0.211µM*	x
O=C1NC(=O)N(CCC2=CCCCC2)C(=O)/C1=C\c1cccs1	2.1	u	u	u	u	-14.4
COc1ccc(CNCC(=O)N2CCC3(CC2)OCCO3)cc1	u	13.4%	-8.1%	-5.0%	0.3%	8.3
CN(C)c1ccc([N+](=O)[O-])c([N+](=O)[O-])c1	-2.3	x	u	x	u	-58.6*
O=C(O)CC1(CNC(=O)Cn2ccc3c(Cl)cccc32)CCCCC1	0.8	x	x	x	x	x
O=[N+]([O-])c1ccccc1	x	7.8%[10 µM]	9.7%	12.6%	7.2%	x
Cc1ccc(NC(=O)N(C)C)cc1Cl	x	-0.2%	x	-1.2%	x	x
Cc1ccc(NC(=O)c2cn(C)c3ccccc23)c2cccnc12	4.7	x	x	x	x	x
COc1ccc(CN2CCN(C(=O)Cn3c(=O)oc4cc(Cl)ccc43)CC2)c(OC)c1OC	3.5	u	u	u	10.3µM*	-29.3
CC1CCN(C(=O)Cn2c3ccccc3c3nc4n(c(=O)c32)CCCS4)CC1	-1.2	0.8%	u	1.3%	23.1µM*	19.1
CN(C)c1ccc(-c2ccc(N(C)C)cc2)cc1	2.0	x	x	x	x	x
CCOP(=O)(OCC)C(Nc1cccc(C(F)(F)F)c1)c1ccc(C)cc1 (stereo unspecified)	-2.6	u	18.4µM*	u	u	-16.5
COCCCn1c(N)c(C(=O)NCCC(C)C)c2nc3ccccc3nc21	33.4	7.5%	u	-5.3%	u	-52.6*
CCn1c(NN=O)nc2ccccc21	-2.4	0.501µM*	u	u	7.31µM*	99.6
CCc1cccc(NC(=O)c2ccc(NC(=O)N3CCSc4ncccc43)cc2)c1	1.4	x	16.4µM*	x	20.6µM*	x
CCC(=NCCc1c[nH]c2ccccc12)c1c(O)n(C)c(=O)n(C)c1=O	1.0	-15.7%	6.31µM*	u	3.98µM*	u
COc1ccc(CN2Cc3cc(-c4ccc(OC)cc4)ccc3-n3nncc3C2)cc1	-7.8	x	18.4µM*	x	20.6µM*	-1.5
CC(C)c1ccc(NC(=O)CN2C(=O)CN=C(c3ccccc3)c3ccccc32)cc1	-13.1	x	u	x	-17.3%	x
CC(=O)NCC(=O)Nc1ccc(Br)cc1C(=O)c1ccccc1	-0.9	13.7%	-24.5%	-2.8%	4.1%	x
CC(C)Cc1nc2cccnc2n1C1CCNCC1	-6.3	x	-14.2%	x	-28.3%	x
C[C@]12CC[C@H](O)CC1=CCC1C2CC[C@]2(C)C(=O)[C@H](Br)CC12 (stereo partly specified)	8.9	x	u	x	u	-105.5*
Oc1ccc2c3c1O[C@H]1c4c(c5ccccc5n4Cc4ccccc4)C[C@@]4(O)C(C2)N(CC2CC2)CC[C@]314	x	x	3.66µM*	x	5.17µM*	x
